# CIT2-GFP yeast: alters CIT2-GFP fluorescence in TOR pathway yeast screen; S. cerevisiae CIT2-GFP strain, flow cytometry, 3 h; 100 means same as DMSO wells; GFP response vs DMSO, % at 10 µM; hit rate 0.065% among 320,000;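 active means GFP response relative to DMSO above a set limit, near the screen mean plus 3 SD, cut at about 150% in these data; inconclusive means Fewer than 70 cells measured for a yeast strain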;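 further: ratio of well median GFP fluorescence to mean of DMSO wells on the plate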
# LAP4 TOR yeast: modulators of TOR pathway LAP4-GFP in S. cerevisiae. AID 2023. GFP response vs DMSO, % at 10 µM. hit rate 0.34% among 320,000. S. cerevisiae LAP4-GFP multiplex, flow cytometry GFP, 3 h; median GFP as percent of DMSO wells;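 active means GFP response vs DMSO above a set limit, about the screen mean plus 3 SD, cut at about 150% in these data; inconclusive means under 70 cell events counted for the yeast strain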
# AGP1 TOR yeast: modulators of TOR pathway AGP1-GFP in S. cerevisiae; S. cerevisiae AGP1-GFP multiplex flow cytometry, 3 h; GFP as percent of DMSO wells; GFP response vs DMSO, % at 10 µM; hit rate 0.02% among 320,000;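 active means GFP response relative to DMSO above a set limit, near screen average plus 3 SD, cut at about 150% in these data; inconclusive means fewer than 70 cells counted for the yeast strain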;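 further: median GFP channel fluorescence of the gated AGP1 strain per well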
# RPL19A TOR yeast: yeast TOR pathway RPL19A-GFP modulation; AID 2025; S. cerevisiae RPL19A-GFP strain, flow cytometry, 3 h; stronger effect = lower value; hit rate 0.3% among 330,000; percent response vs DMSO, % at 10 µM;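 active means percent response vs DMSO below 50%; inconclusive means fewer than 70 events counted for the yeast strain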;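 further: median channel GFP fluorescence of the barcoded RPL19A-GFP strain; ratio of sample median GFP to plate DMSO average so 100% = DMSO; lower means less RPL19A-GFP as with rapamycin TOR inhibition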
# MEP2 TOR yeast: alters MEP2-GFP fluorescence in TOR pathway yeast screen; S. cerevisiae MEP2-GFP strain, flow cytometry GFP, 3 h; 100% = DMSO control level; GFP response vs DMSO, % at 10 µM; hit rate 0.51% among 330,000;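 active means GFP response versus DMSO above a set limit, roughly screen mean plus 3 SD, cut at about 180% in these data; inconclusive means fewer than 70 cells counted for a yeast strain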;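 further: median GFP fluorescence of the barcode-gated MEP2-GFP cells per well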
# Active calls of the source: *; u = inconclusive; x = not tested or not shown; [ ] = remark or other dose. Sampled rows, rich in hits. Any-hit rate of the full collection: about 0.93%.
SMILES,CIT2-GFP yeast,LAP4 TOR yeast,AGP1 TOR yeast,RPL19A TOR yeast,MEP2 TOR yeast
OC(CNCc1ccccc1)(c1ccccc1)c1ccccc1,u,85,26,66,211*[may fluoresce violet]
CC(=O)N1CCN(C(=O)c2ccc(Cl)c(S(=O)(=O)N3CCCCCC3)c2)CC1,106,108,108,112,109
O=C(O)Cc1ccc(C(=O)c2ccc(Cl)cc2Cl)s1,96,104,104,102,102
CCOc1ccc(N(C(C)=O)c2nc(C)cc(C)c2C#N)cc1,91,107,97,105,128
CN(C)c1c2ccccc2nc2c(F)c(F)c(F)c(F)c12,u,68,u,65,188*[may fluoresce violet]
O=[N+]([O-])c1cc(/C=N\Nc2ccccn2)ccc1Cl,96,80,98,106,103
O=C(CC1SC(N2CCCC2)=NC1=O)Nc1ccc(C(=O)N2CCN(c3cccc(Cl)c3)CC2)cc1 (stereo not drawn),101,117,112,97,99
CCc1ccc(C2=NN(C(C)=O)C(c3ccco3)C2)cc1 (stereo not drawn),u,156*[may fluoresce violet],u,43*[may fluoresce violet],79
Cc1ccc(NC(=O)CCCSc2nc3ccccc3[nH]2)cc1,165*,123,107,111,154
Cc1ccc(CNC(=O)c2cc3c(=O)n4ccccc4nc3n(CC3CCCO3)c2=N)cc1 (stereo not drawn),u,95,19,61,221*[may fluoresce violet]
Cc1cccc(C)c1NC(=O)C1(N(Cc2ccco2)C(=O)c2ccccn2)CCCC1,u,106,x,60,277*[may fluoresce violet]
CC(=O)c1c(C)[nH]c(C(=O)NCc2ccccc2F)c1C,u,79,u,28*[may fluoresce violet],u
c1ccc(SCc2nc3ccccc3s2)nc1,90,117,90,97,108
O=C(Nc1ccc(Br)cc1)C1C2C=CC3(O2)C1C(=O)N(CCN1CCOCC1)C3C(=O)NC1CCCCC1 (stereo not drawn),u,88,25,57,438*[may fluoresce violet]
CS(=O)(=O)N1CCC(C(=O)NCc2ccc(Cl)cc2Cl)CC1,99,107,101,97,98
CC1COc2ccccc2N1S(=O)(=O)c1cc(Cl)ccc1Cl (stereo not drawn),99,103,100,104,102
O=C(CCS(=O)(=O)c1ccc(F)cc1)N1CCOCC1,u,89,13,66,528*[may fluoresce violet]
C[C@@H](C(=O)Nc1nc2ccc(F)cc2s1)N1C(=O)C2CC=CCC2C1=O (stereo partly drawn),139,189*,156*,65,612*
Cc1ccc(N=C2NC(=O)CS2)cc1,98,105,107,100,103
COc1ccc(NC(=O)C2CCN(C(=O)c3ccco3)CC2)c(OC)c1,u,112,u,42*[may fluoresce violet],689*[may fluoresce violet]
CCN(CC)S(=O)(=O)c1ccc2[nH]c(=O)cc(C(=O)NCC3CCCO3)c2c1 (stereo not drawn),93,99,107,101,104
CCCCNc1c(C(=O)OCC)c(C)nc2c1cnn2CC,91,123,95,107,102
CC(C)c1ccc(OC(=O)c2ccc3c(=O)n4c(nc3c2)CCC4)cc1,108,125,107,103,107
CC(=O)Nc1cccc(C(=O)OCC(=O)N2CCC(c3ccccc3)=N2)c1,91,98,95,95,94
O=C(c1ccccc1[N+](=O)[O-])n1cnc2ccccc21,157*,87,82,92,93
SMILES,CIT2-GFP yeast,LAP4 TOR yeast,AGP1 TOR yeast,RPL19A TOR yeast,MEP2 TOR yeast
CN1CCc2nc3sc(C(=O)C45CC6CC(CC(C6)C4)C5)c(N)c3cc2C1,u,120,25,73,257*[may fluoresce violet]
CCOc1ccc(CNC(=O)CCCn2ccc3cc(S(=O)(=O)N4CCCC4)ccc32)cc1,u,81,14,22*[may fluoresce violet],154
N#Cc1ccc(/C=C/C(=O)c2cccnc2)cc1,96,105,90,94,87
O=c1cc(N2CCc3ccccc3C2)[nH]c(=O)n1C1CCCCC1,u,100,x,61,198*[may fluoresce violet]
COc1ccccc1NC(=O)CC(=O)Nc1ccccc1OC,100,89,97,103,101
CC(Oc1ccc(Cl)cc1)C(=O)Nc1ccc(S(=O)(=O)N2CCOCC2)cc1 (stereo not drawn),u,93,26,58,275*[may fluoresce violet]
Cc1ccc(-c2cc(C(=O)Nc3ccccn3)c3ccccc3n2)o1,u,86,u,17*[may fluoresce violet],140
CCc1ccc2c(c1)/C(=N/N(C)C(=S)NC)C(=O)N2,90,104,101,95,106
Cc1ccc(NC(=O)C2C3C=CC4(O3)C2C(=O)N(CCN2CCOCC2)C4C(=O)NC2CCCCC2)cc1C (stereo not drawn),99,98,106,105,100
O=C(O)c1ccc(SCc2cnc(Cl)s2)cc1,82,179*,123,111,140
O=c1c2ccc([N+](=O)[O-])c3cccc(c32)c2nc3ccccc3n12,119,148,108,106,183*
COc1cccc(Nc2nc(N)c([N+](=O)[O-])c(N3CCOCC3)n2)c1,u,71,17,53,214*[may fluoresce violet]
CCS(=O)(=O)C1=NN2C(=N)/C(=C\c3ccc(OS(=O)(=O)c4ccccc4)c(OC)c3)C(=O)N=C2S1,95,93,98,102,93
COc1ccc(C(=O)OCC(=O)NC2CCCC2)c(OC)c1,97,106,96,102,105
O=C(Nc1ccccc1N1CCOCC1)c1ccc([N+](=O)[O-])o1,52,40,22,45*,68
Cc1cc(O)c2c(-c3ccccc3)cc(=O)oc2c1,u,91,u,45*[may fluoresce violet],266*[may fluoresce violet]
O=C1OCCN1C(=O)[C@H]1[C@H](c2ccc(F)cc2)C(c2ccc(F)cc2)=NN1c1ccccc1,71,109,83,106,92
CCOC(=O)c1cnc2c(C#N)c(C)nn2c1C,u,94,26,53,343*[may fluoresce violet]
NC(=O)c1ccc(NC(=O)COc2cccc3ccccc23)cc1,86,71,90,107,100
Cc1cc(C)cc(NC(=S)N2CCN(S(=O)(=O)c3ccccc3)CC2)c1,88,68,86,101,97
C=CCOc1ccc(/C(O)=C2/C(=O)C(=O)N(CCCN3CCOCC3)C2c2ccccc2)cc1 (stereo not drawn),u,89,u,29*[may fluoresce violet],316*[may fluoresce violet]
CCOC(=O)C1CCCN(C(=O)COc2ccc(N(C)S(=O)(=O)c3ccc(F)cc3)cc2)C1 (stereo not drawn),103,107,101,93,89
CCn1nc(C)c(CN2CCC(Oc3ccc(C(=O)N4CCCC4)cc3)CC2)c1C,101,101,100,98,101
Nc1[nH]c(=O)ncc1F,63,261*[may fluoresce red],66,u,89
O=C(CSc1nnc(CNC(=O)c2c(F)cccc2Cl)o1)NCc1ccccc1,99,90,95,97,114
Cc1ccc(-c2ccc(CCC(=O)O)o2)cc1,99,158*,82,99,100
CC(=O)Nc1ccc(C(=O)N/N=C/c2cc(Br)cc(Br)c2O)cc1,109,103,110,103,101

# Screening data from PubChem.
